In PubChem BioAssay:
Active and inactive are the calls of the source. Unless noted, no rule for the calls is given here.

What was measured:
[1] = test system: XIP peptide (Xip251-270) binding; assay: XIP fragment 251-270 binding compounds – biochemical, small-molecule microarray, fluorescence 635/667 nm, 0.1 µg/mL protein, primary screen (AID 1182); settings: fluorescent protein binding, 635 nm, higher = more signal, called active from +8 up or from −8 down
XIP peptide (Xip251-270) = assay: compounds binding XIP fragment 251-270 – biochemical, small-molecule microarray, fluorescence 635/667 nm, 0.5 µg/mL protein, primary screen (AID 1183); settings: fluorescence 635 nm, higher = more signal
[2] = blood-stage malaria parasite viability loss – strain 3D7, DAPI fluorescence, 100 nL, primary screen (AID 1184);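 also: parasites grown inside human red blood cells in medium with human serum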; settings: P. falciparum 3D7 growth, 3 d, higher = more signal
[3] = target: Homeobox protein Hox-A13 (Mus musculus) (UniProt Q62424); assay: disruptors of Hoxa13 oligonucleotide interaction – biochemical, fluorescence polarization, labeled oligonucleotide, primary screen (AID 1185); settings: Hoxa13:DNA binding, 15 min, higher = more signal, called active from +8 up or from −8 down
[4] = blockers of DNA damage checkpoint Chk1 activation – imaging, HeLa, hydroxyurea, phospho-Chk1 antibody, percent positive cells, primary screen (AID 1186); settings: hydroxyurea-induced phospho-Chk1 immunofluorescence imaging, higher = more signal
[5] = blockers of DNA damage checkpoint Chk1 activation – imaging, HeLa, hydroxyurea, phospho-Chk1 nuclear intensity, primary screen (AID 1187); settings: hydroxyurea-induced phospho-Chk1 immunofluorescence imaging, higher = more signal

Sequence of Homeobox protein Hox-A13 (Mus musculus) (Q62424 whole entry, looked up): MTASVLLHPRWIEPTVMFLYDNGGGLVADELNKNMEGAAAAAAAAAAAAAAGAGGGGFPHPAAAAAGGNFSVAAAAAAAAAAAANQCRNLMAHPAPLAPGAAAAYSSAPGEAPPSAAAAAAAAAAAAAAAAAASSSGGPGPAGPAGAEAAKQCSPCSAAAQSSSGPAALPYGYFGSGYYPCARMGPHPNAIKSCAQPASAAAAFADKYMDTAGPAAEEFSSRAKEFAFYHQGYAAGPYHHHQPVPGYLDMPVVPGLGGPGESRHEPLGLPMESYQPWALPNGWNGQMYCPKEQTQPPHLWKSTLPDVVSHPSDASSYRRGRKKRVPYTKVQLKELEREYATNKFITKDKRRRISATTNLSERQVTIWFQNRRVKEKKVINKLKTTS

| Compound | composite z-score [1] | composite z-score (XIP peptide (Xip251-270)) | z-score [2] | z-score [3] | z-score [4] | z-score [5] |
| --- | --- | --- | --- | --- | --- | --- |
| CCOC(=O)C1=C[C@@H](C(C)(C)C)N(S(=O)(=O)c2ccc(C)cc2)[C@H]1c1ccc(Cl)c(Cl)c1 | -0.0073 (inactive) | 0.762 | -1.96 | -0.524 (inactive) | -0.0683 (inactive) | -0.633 (inactive) |
| C=CCC(OC(C)=O)[C@@H]1[C@@H](N(Cc2cc3ccccc3o2)C(=O)c2ccc(-c3ccccc3)cc2)c2cc(OCCCO)ccc2N1C(=O)Cc1ccc2ccccc2c1 (some centres undefined) | -0.317 (inactive) | -0.269 | -0.835 | -0.738 (inactive) | 0.485 (inactive) | 0.467 (inactive) |
| COc1ccc([Si](C)(C)[C@H]2[C@H](CC(=O)N(CCO)Cc3ccccc3)O[C@@]3(C(=O)N(Cc4cccc(N5C(=O)c6cccc7cccc5c67)c4)c4ccccc43)[C@@H]2C)cc1 | 0.719 (inactive) | 0.6 | -2.72 | -1.4 (inactive) | -1.31 (inactive) | -1.11 (inactive) |
| COC(=O)[C@@]1(Cc2ccc(F)cc2)[C@H]2c3cc(C(=O)N(C)C)n(CCc4c[nH]c5ccc(OC)cc45)c3C[C@H]2CN1C(=O)c1ccccc1 | 0.661 (inactive) | -0.21 | -1.52 | -0.694 (inactive) | 0.737 (inactive) | 0.0892 (inactive) |
| COCCn1c(C(=O)N(C)C)cc2c1C[C@H]1CN(C(=O)c3ccccc3)[C@@](Cc3ccc(F)cc3)(C(=O)OC)[C@@H]21 | 0.112 (inactive) | 0.0743 | -0.292 | -4.93 (inactive) | 0.562 (inactive) | 0.478 (inactive) |
| CC(c1ccccc1)C(O)C1C=CC2C(=O)N(Cc3ccccc3)C(=O)C2N1n1cnnc1 (centres undefined) | -0.429 (inactive) | 0.908 | -0.864 | -1.93 (inactive) | 0.106 (inactive) | -0.634 (inactive) |
| COCCOC(=O)N1C(=O)[C@@]2(c3ccccc31)[C@H](c1ccc(O)cc1)N1[C@H](c3ccccc3)[C@H](c3ccccc3)OC(=O)[C@H]1[C@@H]2C(N)=O | -0.728 (inactive) | -0.0106 | 0.346 | -5.26 (inactive) | -0.0882 (inactive) | -0.282 (inactive) |
| CN(C)CCCC[C@@H]1NC(=O)[C@@H]2C[C@H](C(=O)NCCCCCCN)[C@H](c3ccc(O)cc3)N2C1=O | 0.674 (inactive) | 0.0252 | 0.0094 | -2.65 (inactive) | 0.136 (inactive) | -0.366 (inactive) |
| CCCNC(=O)[C@@]1(C)c2ccccc2C(=O)N(Cc2cc(C(F)(F)F)cc(C(F)(F)F)c2)[C@H]1c1ccc(CO)cc1 | 0.977 (inactive) | 0.665 | -1.63 | -4.26 (inactive) | -0.0596 (inactive) | -0.0865 (inactive) |
| O=C(NCc1ccccc1)[C@@H]1c2ccccc2C(=O)N(Cc2cc(F)cc(C(F)(F)F)c2)[C@H]1c1ccc(CO)cc1 | 0.818 (inactive) | 0.941 | -0.0341 | -2.88 (inactive) | -1.07 (inactive) | -1.29 (inactive) |
| C=CCC(OC(C)=O)[C@@H]1[C@@H](N(Cc2cc3ccccc3o2)C(=O)c2cccc3ccccc23)c2cc(OCCCO)ccc2N1C(=O)Cc1ccc(OC)cc1 (some centres undefined) | 0.1 (inactive) | -0.208 | -2.37 | -3.31 (inactive) | 0.821 (inactive) | 0.775 (inactive) |
| C=C(CCCC)/C(=C/C[C@@H](OC(=O)c1ccncc1)c1ccc(CO)o1)c1cc(C(=O)OC)ccc1OC | 0.611 (inactive) | 0.83 | -0.519 | -3.68 (inactive) | -0.762 (inactive) | -1.65 (inactive) |
| [N-]=[N+]=NCc1ccccc1C[C@]1(C(N)=O)N=C(c2ccc(OCCCO)cc2)O[C@H]1c1ccccc1N=[N+]=[N-] | 2.56 (inactive) | 0.664 | -2.06 | -4.7 (inactive) | -0.118 (inactive) | -0.0296 (inactive) |
| O=C1OCCC/C=C\[C@H]2OC34C=CCN(Cn5nnc6ccccc65)C(=O)[C@H]3N(CCCO)C(=O)[C@@H]4C12 (some centres undefined) | -0.021 (inactive) | 0.652 | -0.0008 | -4.13 (inactive) | 0.472 (inactive) | -0.103 (inactive) |
| COc1ccc([Si](C)(C)[C@@H]2[C@@H](CC(=O)N3Cc4ccccc4C[C@H]3CO)O[C@]3(C(=O)N(Cc4cccc(N5C(=O)COc6ccccc65)c4)c4ccccc43)[C@H]2C)cc1 | 1.16 (inactive) | 0.778 | -2.79 | -0.616 (inactive) | -0.635 (inactive) | -0.0275 (inactive) |
| O=C(NCC(O)CO)[C@]1(CCS(=O)(=O)c2ccccc2)N=C(c2ccc(OCCCO)cc2)O[C@@H]1c1ccccc1 (some centres undefined) | 1.51 (inactive) | -0.0557 | -0.434 | -7.16 (inactive) | 0.429 (inactive) | -0.0974 (inactive) |
| [N-]=[N+]=NCc1ccccc1C[C@]1(C(=O)NCCN2CCOCC2)N=C(c2ccc(OCCCO)cc2)O[C@H]1c1ccccc1CN=[N+]=[N-] | 3.06 (inactive) | 0.578 | -2.67 | -2.59 (inactive) | -0.26 (inactive) | -0.787 (inactive) |

| Compound | composite z-score [1] | composite z-score (XIP peptide (Xip251-270)) | z-score [2] | z-score [3] | z-score [4] | z-score [5] |
| --- | --- | --- | --- | --- | --- | --- |
| C=CCOC(=O)[C@H]1[C@@H]2C(=O)O[C@@H](c3ccccc3)[C@@H](c3ccccc3)N2[C@@H](c2ccc(OCCOC(=O)[C@@H]3C[C@@H]4C(=O)NCC(=O)N4[C@@H]3c3ccc(O)cc3)cc2)[C@]12C(=O)Nc1ccc(I)cc12 | 0.2 (inactive) | 0.825 | -1.11 | 0.274 (inactive) | 0.147 (inactive) | 0.192 (inactive) |
| [N-]=[N+]=NCc1ccccc1[C@H]1OC(c2ccc(OCCCO)cc2)=N[C@@]1(Cc1ccccc1)C(=O)O | 0.419 (inactive) | 0.652 | 0.45 | -5.05 (inactive) | -0.594 (inactive) | -1.1 (inactive) |
| CC(=O)N1Cc2ccccc2C[C@@]2(N=C(c3ccc(OCCCO)cc3)O[C@H]2c2ccccc2)C1=O | 1.11 (inactive) | 0.887 | -2.24 | -3.3 (inactive) | -0.662 (inactive) | -0.681 (inactive) |
| C=CCN1Cc2ccccc2C[C@]2(N=C(c3ccc(OCCCO)cc3)O[C@@H]2c2ccccc2)C1=O | 1.27 (inactive) | 0.824 | -2.31 | -3.62 (inactive) | -0.802 (inactive) | -0.978 (inactive) |
| C=C(C(=O)CC[C@@H](OC(C)=O)c1ccc(OCCO)cc1)C(C)C | 0.564 (inactive) | 0.101 | -1.42 | -3.67 (inactive) | 0.598 (inactive) | 0.147 (inactive) |
| [N-]=[N+]=Nc1ccccc1[C@H]1OC(c2ccc(OCCCO)cc2)=N[C@@]1(CCS(=O)(=O)c1ccccc1)C(=O)N1CCOCC1 | 1.72 (inactive) | 0.562 | -2.04 | -1.14 (inactive) | -0.0149 (inactive) | 0.0382 (inactive) |
| CC(C)(C)OC(=O)CC[C@@]1(C(=O)NCC(O)CO)N=C(c2ccc(OCCCO)cc2)O[C@@H]1c1ccccc1 (some centres undefined) | 0.826 (inactive) | 0.942 | 0.649 | -4.48 (inactive) | 0.184 (inactive) | -0.14 (inactive) |
| COC(=O)[C@@]1(Cc2ccc(OC)cc2)[C@H]2c3cc(C(=O)N(C)C)n(CCSCCO)c3C[C@H]2CN1C(=O)c1ccccc1 | 0.149 (inactive) | 0.504 | -1.48 | -5.09 (inactive) | -0.02 (inactive) | 0.101 (inactive) |
| COC(=O)C(CC#Cc1ccc2c(c1)[C@]1(C(=O)N2)[C@H](C(=O)N2CCCCCCC2)[C@H]2C(=O)O[C@H](c3ccccc3)[C@H](c3ccccc3)N2[C@@H]1c1ccccc1OCCO)C(=O)OC | 8 (inactive) | 1.04 | -2.21 | 1.03 (inactive) | 0.0041 (inactive) | 0.0484 (inactive) |
| CCCCC(=O)N(Cc1ccccc1F)[C@@H]1CC(C(=O)NCCO)=C[C@H](Oc2c(I)cc(CO)cc2OC)[C@H]1O | 0.466 (inactive) | 0.704 | -1.66 | -7.53 (inactive) | 0.148 (inactive) | 0.545 (inactive) |
| Cc1ccc(N2C(=O)c3ccccc3[C@@H](C(=O)NC(C)C)[C@@H]2c2ccc(CO)cc2)nc1 | 0.262 (inactive) | 0.82 | 0.679 | -1.68 (inactive) | 0.364 (inactive) | 0.43 (inactive) |
| O=C1c2ccccc2[C@](Cc2ccccc2I)(C(=O)O)[C@H](c2ccc(CO)cc2)N1Cc1ccccc1C(F)(F)F | 0.185 (inactive) | 0.506 | 0.33 | -5.85 (inactive) | -0.344 (inactive) | -0.572 (inactive) |
| C=CCN1C(=O)[C@]2(COC(c3ccc(OCCCO)cc3)=N2)Cc2ccccc21 | 2.53 (inactive) | 0.797 | -2.19 | -4.31 (inactive) | -0.455 (inactive) | -0.398 (inactive) |
| NC(=O)NCC#Cc1ccc2c(c1)[C@]1(C(=O)N2)[C@H](c2ccc(O)cc2)N2[C@H](c3ccccc3)[C@H](c3ccccc3)OC(=O)[C@H]2[C@@H]1C(=O)N1CCN(c2ncccn2)CC1 | 0.17 (inactive) | 0.466 | -0.136 | -1.61 (inactive) | 0.477 (inactive) | 1.04 (inactive) |
| COCCOC(=O)N1C(=O)[C@@]2(c3cc(C#CCCO)ccc31)[C@H](c1ccc(O)cc1)N1[C@H](c3ccccc3)[C@H](c3ccccc3)OC(=O)[C@H]1[C@@H]2C(=O)N1CCCCCCC1 | 0.449 (inactive) | 0.723 | -0.0358 | -1.14 (inactive) | -0.0035 (inactive) | -0.334 (inactive) |
| CC1CC/C=C\[C@H]2OC34C=CCN(CCN5CCOCC5)C(=O)[C@H]3N(CCCCCO)C(=O)[C@@H]4C2C(=O)O1 (some centres undefined) | -0.173 (inactive) | -1.32 | -0.143 | -5.32 (inactive) | -0.0913 (inactive) | -0.364 (inactive) |
| CCCNC(=O)[C@@]1(C)c2ccccc2C(=O)N(Cc2cc(F)cc(C(F)(F)F)c2)[C@H]1c1ccc(CO)cc1 | 1.33 (inactive) | 0.718 | -0.8 | -3.51 (inactive) | 0.309 (inactive) | 0.226 (inactive) |
